Assay [1] in a line: compounds binding Alexa647 anti-His antibody – biochemical, small-molecule microarray, 635 nm fluorescence, artefact control for SMM control protein annotation, primary screen (AID 1128).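 Further: score merges feature fluorescence with signal-to-noise for each printed compound spot.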 Particulars: higher = more signal.
Assay [2] deals with Human papillomavirus type 1a E7 protein (residues 1-88). Kind of assay: HPV1a E7 small-molecule binders, primary screen, biochemical, small-molecule microarray, residues 1-88, 635 nm (AID 1129). Particulars: small-molecule microarray binding, fluorescence 635 nm; higher = more signal.
The target in assay [3] is Focal adhesion kinase 1 (Homo sapiens) (UniProt Q05397). The experiment in a line: PTK2 protein binding on printed compound slides – biochemical, small-molecule microarray, 635/667 nm fluorescence, BSA, DTT, primary screen (AID 1130).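 Further: composite of spot emission at 667 nm and signal to noise over triplicate slides.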 Particulars: 635 nm fluorescence, higher = more signal.
Assay [4] concerns Fibrinogen (Alexa647-labelled). Kind of assay: Alexa647-fibrinogen binding to printed small molecules – biochemical, small-molecule microarray, 635/667 nm fluorescence, artefact control for SMM control-protein annotation, profiling panel (AID 1131).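 Further: z-score merges 667 nm fluorescence with per-spot signal-to-noise over triplicate slides.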 Particulars: fibrinogen-A647 binding fluorescence, higher = more signal.
In assay [5] the target is Follistatin (Homo sapiens) (UniProt P19883). Kind of assay: FST protein binding to printed compounds – biochemical, small-molecule microarray, 635/667 nm fluorescence, primary screen (AID 1132). Particulars: 635 nm fluorescence, higher = more signal.
For assay [6], the target named is Fibroblast growth factor 2 (Homo sapiens) (UniProt P09038). The experiment in a line: basic fibroblast growth factor binding to printed compounds – biochemical, small-molecule microarray, 635/667 nm fluorescence, primary screen (AID 1133). As to conditions: FGF2, fluorescence 635/667, higher = more signal.
Assay [7] is described as follows: JC-1 mitochondrial potential readout, lung cancer cells – cell-based, A549, JC-1 fluorescence, basal, 24 h, 100 nL, profiling panel (AID 1138).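 Further: A549 lung adenocarcinoma cells under basal conditions with no added stimulus; test concentration not given here.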 Particulars: higher = more signal.
For assay [8], the system named is Lefty1. The experiment in a line: Lefty1 protein binding to printed compounds – biochemical, small-molecule microarray, 635/667 nm fluorescence, primary screen (AID 1139). As to conditions: fluorescence 635/667, higher = more signal.
For assay [9], the system named is wheat germ agglutinin (Triticum aestivum), Alexa647-labelled. Kind of assay: Alexa647-WGA lectin binding to printed small molecules – biochemical, small-molecule microarray, 635/667 nm fluorescence, artefact control for SMM control-protein annotation, profiling panel (AID 1140).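 Further: score merges 667 nm feature emission with signal to noise over triplicate slides.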 Particulars: WGA-A647 binding, 635 nm fluorescence, higher = more signal.
For assay [10], the target named is Luciferin 4-monooxygenase (Photinus pyralis) (UniProt P08659). The experiment in a line: inhibition of purified Photinus pyralis luciferase – biochemical, luminescence, purified enzyme, 2006 set, primary screen (AID 1141).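 Further: cell-free assay with purified firefly luciferase at 100 ng per well in PBS; test concentration not given here.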 Particulars: purified firefly luciferase, SteadyGlo luminescence, 30 min; higher = more signal, called active from +8 up or from −8 down.
Assay [11] relates to Wnt5a (protein binding on small-molecule microarray). The experiment in a line: small molecules binding Wnt5a protein – biophysical, small-molecule microarray, 635/667 nm fluorescence, primary screen (AID 1142).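 Further: fluorescence read at 667 nm with signal to noise per printed feature.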 As to conditions: 635 nm fluorescence, higher = more signal.
Assay [12] in a line: ATP-based viability of Huh7 replicon cells – cell-based, CellTiter-Glo luminescence, basal, 48 h, cytotoxicity control for HCV replication inhibitor project, primary screen (AID 1143).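 Further: Huh7 hepatoma cells carrying a hepatitis C replication reporter with no stimulus; test concentration not given here.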 Particulars: higher = more signal, called active from +8 up or from −8 down. A general note: In antiviral work, replicon cells carry a viral genome segment that copies itself.
Assay [13] can be described thus: Pseudomonas biofilm growth suppression – PAO1 strain, BacTiter-Glo luminescence, LB-PBS, primary screen (AID 1144). Particulars: P. aeruginosa PAO1 biofilm, 12 h, higher = more signal.
Assay [14] can be described thus: basal CRE-LacZ reporter activity in PC12 – cell-based, unstimulated, primary screen (AID 1145). Particulars: no forskolin, luminescence, 4.5 h, higher = more signal, called active from +8 up or from −8 down.
The nature of assay [15]: forskolin-driven CRE-LacZ activity in PC12 – cell-based, CRE-LacZ reporter, forskolin-stimulated, primary screen (AID 1146).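 Further: PC12 cells with 6xCRE LacZ reporter stimulated by forskolin 10 µM; beta-galactosidase reporter signal reflecting CREB driven transcription.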 As to conditions: luminescence, 4.5 h, higher = more signal, called active from +8 up or from −8 down.
Assay [16] addresses Streptavidin (Streptomyces avidinii) (UniProt P22629). The experiment in a line: compounds binding control protein streptavidin – biophysical, small-molecule microarray, 635/667 nm fluorescence, artefact control for SMM compound annotation, primary screen (AID 1147).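 Further: signal reflects streptavidin binding to arrayed compounds as a control protein.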 As to conditions: higher = more signal.
Assay [17] can be described thus: probe aInhba binding on compound microarray – biochemical, small-molecule microarray, 635/667 nm fluorescence, primary screen (AID 1148).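 Further: score merges 667nm spot fluorescence with signal-to-noise for antibody binding to printed compounds.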 As to conditions: higher = more signal.
Assay [18] has as its target Torsin-1A (Homo sapiens) (UniProt O14656). The experiment in a line: TOR1A wild-type binding on microarray – cell lysate, small-molecule microarray, lysate, 635/667 nm, primary screen (AID 1149). As to conditions: COS7 hTOR1A-WT lysate, 635 nm fluorescence, higher = more signal.
Assay [19] has the same target. The experiment in a line: torsin A mutant lysate binding on microarrays – cell lysate, small-molecule microarray, COS7 lysate, 635/667 nm fluorescence, primary screen (AID 1150).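 Further: score pools 667 nm emission and signal to noise measuring lysate protein binding.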 Particulars: COS7 hTOR1A mutant lysate, 635 nm fluorescence, higher = more signal.
Assay [20] has as its system Sonic hedgehog protein (Shh). Kind of assay: Sonic hedgehog microarray binding compounds – biochemical, small-molecule microarray, 635/667 nm fluorescence, primary screen (AID 1151).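 Further: Shh protein binding to compounds spotted on small-molecule microarray slides; score combines spot fluorescence intensity with signal-to-noise across triplicate slides.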 As to conditions: 635 nm fluorescence, higher = more signal.

Molecules are shown by their SMILES. “And” between values parts separate entries of the source, which are not always exact repeats. Equal entries are not always repeated. The source made the active and inactive calls. Unless noted, how the calls were made is not given here.

Sequence of Torsin-1A (Homo sapiens) (O14656 whole entry, looked up): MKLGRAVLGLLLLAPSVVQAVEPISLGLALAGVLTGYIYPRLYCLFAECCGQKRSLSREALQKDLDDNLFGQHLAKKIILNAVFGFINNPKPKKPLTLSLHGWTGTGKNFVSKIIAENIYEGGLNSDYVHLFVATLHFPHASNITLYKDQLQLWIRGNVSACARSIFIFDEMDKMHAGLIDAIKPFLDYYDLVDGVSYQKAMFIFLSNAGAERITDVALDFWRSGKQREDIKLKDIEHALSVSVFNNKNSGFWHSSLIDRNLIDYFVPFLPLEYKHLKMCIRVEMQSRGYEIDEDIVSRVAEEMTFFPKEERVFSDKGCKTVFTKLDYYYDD
Sequence of Follistatin (Homo sapiens) (P19883 whole entry, looked up): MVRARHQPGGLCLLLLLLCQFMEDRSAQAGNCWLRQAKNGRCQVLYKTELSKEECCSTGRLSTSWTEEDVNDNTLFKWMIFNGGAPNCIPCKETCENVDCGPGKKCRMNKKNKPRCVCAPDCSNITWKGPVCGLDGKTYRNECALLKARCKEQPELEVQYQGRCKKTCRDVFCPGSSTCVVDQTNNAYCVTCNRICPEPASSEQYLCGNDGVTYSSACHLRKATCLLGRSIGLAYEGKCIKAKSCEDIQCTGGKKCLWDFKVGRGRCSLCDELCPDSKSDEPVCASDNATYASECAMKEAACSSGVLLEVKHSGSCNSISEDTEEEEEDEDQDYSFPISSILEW
Sequence of Focal adhesion kinase 1 (Homo sapiens) (Q05397 whole entry, looked up): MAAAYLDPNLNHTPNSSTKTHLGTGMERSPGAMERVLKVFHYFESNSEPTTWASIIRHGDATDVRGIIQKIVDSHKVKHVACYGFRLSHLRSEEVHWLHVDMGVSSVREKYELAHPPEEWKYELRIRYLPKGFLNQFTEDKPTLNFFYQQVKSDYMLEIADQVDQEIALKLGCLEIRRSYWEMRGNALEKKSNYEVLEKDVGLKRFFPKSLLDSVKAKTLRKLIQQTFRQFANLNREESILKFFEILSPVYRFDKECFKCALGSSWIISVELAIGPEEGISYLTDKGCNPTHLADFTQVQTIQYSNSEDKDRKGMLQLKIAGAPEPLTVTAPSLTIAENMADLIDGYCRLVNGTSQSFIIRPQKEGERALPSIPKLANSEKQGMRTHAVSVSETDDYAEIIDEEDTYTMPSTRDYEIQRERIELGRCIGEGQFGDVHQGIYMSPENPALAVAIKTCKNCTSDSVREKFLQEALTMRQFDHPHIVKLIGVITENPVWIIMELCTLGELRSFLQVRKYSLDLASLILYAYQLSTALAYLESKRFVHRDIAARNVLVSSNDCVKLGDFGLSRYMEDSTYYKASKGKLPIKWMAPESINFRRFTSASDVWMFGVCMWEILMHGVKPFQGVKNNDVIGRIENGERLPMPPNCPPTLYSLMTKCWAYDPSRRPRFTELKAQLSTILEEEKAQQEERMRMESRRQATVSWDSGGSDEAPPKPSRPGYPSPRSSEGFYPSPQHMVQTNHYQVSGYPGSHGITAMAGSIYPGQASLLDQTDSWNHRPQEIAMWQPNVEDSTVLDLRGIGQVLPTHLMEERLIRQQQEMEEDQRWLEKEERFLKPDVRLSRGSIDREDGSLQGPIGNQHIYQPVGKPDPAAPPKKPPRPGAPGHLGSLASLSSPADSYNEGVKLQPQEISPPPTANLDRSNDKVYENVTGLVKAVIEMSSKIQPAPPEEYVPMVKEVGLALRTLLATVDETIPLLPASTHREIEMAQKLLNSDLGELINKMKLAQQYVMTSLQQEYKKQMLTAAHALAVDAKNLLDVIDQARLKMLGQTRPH
Sequence of Luciferin 4-monooxygenase (Photinus pyralis) (P08659 whole entry, looked up): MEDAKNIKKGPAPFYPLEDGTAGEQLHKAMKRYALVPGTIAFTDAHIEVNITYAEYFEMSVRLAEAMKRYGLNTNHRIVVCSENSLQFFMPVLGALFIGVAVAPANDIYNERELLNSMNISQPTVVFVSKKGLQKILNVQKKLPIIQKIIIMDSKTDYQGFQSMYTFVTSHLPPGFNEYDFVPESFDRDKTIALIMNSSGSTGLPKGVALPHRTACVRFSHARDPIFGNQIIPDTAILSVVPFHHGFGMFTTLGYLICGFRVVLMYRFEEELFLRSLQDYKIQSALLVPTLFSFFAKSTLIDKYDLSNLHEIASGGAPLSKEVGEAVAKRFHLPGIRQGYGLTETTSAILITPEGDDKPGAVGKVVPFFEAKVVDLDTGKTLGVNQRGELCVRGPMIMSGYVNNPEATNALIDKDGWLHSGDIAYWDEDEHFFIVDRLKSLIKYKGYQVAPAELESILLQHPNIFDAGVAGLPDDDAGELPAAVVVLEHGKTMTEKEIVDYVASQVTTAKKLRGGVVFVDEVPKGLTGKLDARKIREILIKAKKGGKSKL
Sequence of Fibroblast growth factor 2 (Homo sapiens) (P09038 whole entry, looked up): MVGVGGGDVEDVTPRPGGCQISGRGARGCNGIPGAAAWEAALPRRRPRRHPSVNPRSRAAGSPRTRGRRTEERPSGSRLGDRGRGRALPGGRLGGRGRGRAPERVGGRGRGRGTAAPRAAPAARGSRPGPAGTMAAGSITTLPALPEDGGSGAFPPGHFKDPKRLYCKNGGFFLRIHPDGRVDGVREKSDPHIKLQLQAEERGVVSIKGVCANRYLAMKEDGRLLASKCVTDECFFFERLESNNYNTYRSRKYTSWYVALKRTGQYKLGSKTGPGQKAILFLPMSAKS
Sequence of Streptavidin (Streptomyces avidinii) (P22629 whole entry, looked up): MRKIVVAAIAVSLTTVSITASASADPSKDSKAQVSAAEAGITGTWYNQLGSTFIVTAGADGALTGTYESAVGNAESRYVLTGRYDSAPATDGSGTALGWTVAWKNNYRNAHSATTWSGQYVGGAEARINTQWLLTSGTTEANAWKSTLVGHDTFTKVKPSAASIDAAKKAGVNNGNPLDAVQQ

Regarding `CCCCCN1CC=CC23O[C@@H]4C=CCCOC(=O)C4[C@H]2C(=O)N(C(C)CO)[C@@H]3C1=O` (stereo not given in full), the composite z-score was 1.58 and 0.0947 in [1]; -0.367 and -0.292 in assay [2]; -0.0918 and 0.206 in assay [3]; -0.458 and 0.0661 in assay [4]; -0.11 and -0.0282 in assay [5]; -0.387 and -1.17 in assay [6]. For the same compound, the composite z-score in assay [8] was 0.178 and 0.382; in assay [9], 0.138 and -0.194; in assay [11] it was -0.226 and -0.744; in assay [16] it was -0.819 and -0.0005; in assay [17], -0.837 and -0.0933; in [18], 1.07 and -1.42. For the same compound, the composite z-score in assay [19] was 0.128 and -0.904; in assay [20], 0.644 and 0.138. The z-score in assay [7] was -0.449 and -0.859; in assay [10] it was 0.328 (inactive) and 0.283 (inactive); in [12], -0.153 (inactive) and 0.0164 (inactive); in assay [13], -1.76 (inactive) and -0.529 (inactive); in assay [14] it was -0.48 (inactive) and -0.639 (inactive); in assay [15], -0.215 (inactive) and -0.498 (inactive).

As for `CC(CO)N1C(=O)[C@@H]2C3C(=O)OCCC=C[C@H]3OC23C=CCN(Cn2nnc4ccccc42)C(=O)[C@@H]13` (stereo not given in full), the composite z-score in assay [1] is 0.398 and 1.77; in [2] it was -0.66 and 0.136; in [3] it was -0.244 and -0.0494; in assay [4], -0.332 and -0.0118; in [5], -0.93 and 0.345; in assay [6], -1.31 and -0.224. The composite z-score in assay [8] was -1.34 and 0.247; in [9], -0.711 and -0.23; in assay [11], -0.757 and 0.0538; in assay [16] it was -0.909 and -0.228; in [17], -0.0675 and -0.0405; in [18], -1.13 and 1.95. For the same compound, the composite z-score in [19] is -0.987 and 0.603; in assay [20], -1.26 and 0.935. Besides, the z-score in [7] is -0.469 and -0.766; in assay [10], 0.0511 (inactive) and 0.399 (inactive); in assay [12], -0.095 (inactive) and -0.464 (inactive); in assay [13] it was 0.422 (inactive) and -0.131 (inactive); in [14] it was -0.208 (inactive) and -1.44 (inactive); in [15], -0.372 (inactive) and 0.774 (inactive).

For the compound `COC(=O)CC=C[C@@H](C)[C@@H](CO)NS(=O)(=O)c1ccc(C)cc1`, the composite z-score is 0.929 and 0.293 in [1]; 0.298 and 0.512 in assay [2]; 0.0223 and -0.111 in assay [3]; -0.223 and 0.225 in assay [4]; 0.523 and 0.791 in assay [5]; 0.646 and 0.574 in [6]. Also, the composite z-score in assay [8] is 0.648 and 0.88; in assay [9], -0.22 and 0.117; in assay [11] it was 0.234 and 0.125; in assay [16] it was -0.183 and 0.469; in assay [17], -0.05 and 0.0248; in assay [18] it was 0.448 and 0.478. The composite z-score in [19] is 0.32 and 1.08; in [20], 0.759 and 1.44. The z-score was -0.145 and 0.884 in [7]; 0.0494 (inactive) and -0.803 (inactive) in [10]; 0.577 (inactive) and -0.18 (inactive) in assay [12]; 0.773 (inactive) and -0.379 (inactive) in [13]; 1.1 (inactive) and 0.288 (inactive) in assay [14]; -0.196 (inactive) and -0.693 (inactive) in assay [15].

Turning to `COc1ccc(O[C@H]2C=C[C@@H](c3ccccc3)O[C@@H]2COC(=O)CCC(C)=NO[C@H](C)c2cn([C@H](CO)Cc3ccccc3)nn2)cc1`, the composite z-score is 2.33 and 1.58 in [1]; -0.0422 and 0.437 in [2]; 0.142 and -0.0962 in assay [3]; 0.643 and 0.766 in [4]; 0.125 and 0.326 in assay [5]; 0.218 and 0.684 in assay [6]. The composite z-score is 0.653 and 0.557 in [8]; 0.207 and 0.223 in [9]; 0.205 and -0.274 in [11]; 0.379 and 2.03 in assay [16]; 0.344 and 0.104 in assay [17]; 0.362 and 0.702 in [18]. In addition, the composite z-score in assay [19] is 0.127 and 0.463; in assay [20], 0.372 and 1.69. The z-score in assay [7] is -1.04 and -0.144; in assay [10] it was 0.845 (inactive) and -0.59 (inactive); in assay [12], -1.93 (inactive) and -1.7 (inactive); in assay [13] it was 0.916 (inactive) and 1.05 (inactive); in assay [14], 2.66 (inactive) and 1.53 (inactive); in assay [15], 1.83 (inactive) and 0.775 (inactive).

These data come from PubChem BioAssay.
